Measurements: publication PMC5540273 (PLoS ONE, 2017)

What was measured:
Conditions in all cases: concentration: 1 μM, replicates: in singlicate; n = 1
BRSK1 = test system: BRSK1
BRSK2 = test system: BRSK2
BTK = test system: BTK
BUB1 = test system: BUB1
CAMK1B = test system: CAMK1B
CAMK1D = test system: CAMK1D
CAMK1G = test system: CAMK1G
CAMK1 = test system: CAMK1
CAMK2A = test system: CAMK2A
CAMK2B = test system: CAMK2B
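Also: KINOMEscan kinase panel screen.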

## CCc1nc(-c2cccc(N(C)S(=O)(=O)c3ccccc3)c2)c(-c2ccnc(Nc3ccc(N4CCN(C(C)=O)CC4)nc3)n2)s1 [GSK1645895]
BRSK1
  %Inh: 0%
BRSK2
  %Inh: 0%
BTK
  %Inh: 0%
BUB1
  %Inh: 0%
CAMK1B
  %Inh: 27%
CAMK1D
  %Inh: 29%
CAMK1G
  %Inh: 16%
CAMK1
  %Inh: 45%
CAMK2A
  %Inh: 0%
CAMK2B
  %Inh: 0%

## CCC(CC)(CC)n1cnc2c(N)ncnc21 [SKF-97620]
BRSK1
  %Inh: 0%
BRSK2
  %Inh: 15%
BTK
  %Inh: 0%
BUB1
  %Inh: 48%
CAMK1B
  %Inh: 18%
CAMK1D
  %Inh: 4%
CAMK1G
  %Inh: 6%
CAMK1
  %Inh: 3%
CAMK2A
  %Inh: 0%
CAMK2B
  %Inh: 0%

## Cc1ccc(NC(=O)c2cccc(C#N)c2)cc1-c1ccc(C(=O)Nc2ccncc2)cc1 [GSK1398463]
BRSK1
  %Inh: 15%
BRSK2
  %Inh: 0%
BTK
  %Inh: 0%
BUB1
  %Inh: 27%
CAMK1B
  %Inh: 0%
CAMK1D
  %Inh: 42%
CAMK1G
  %Inh: 67%
CAMK1
  %Inh: 49%
CAMK2A
  %Inh: 7%
CAMK2B
  %Inh: 6%

## Cn1ccc2ncnc(Nc3ccc(Oc4cccc(Cl)c4)c(Cl)c3)c21
BRSK1
  %Inh: 13%
BRSK2
  %Inh: 0%
BTK
  %Inh: 0%
BUB1
  %Inh: 12%
CAMK1B
  %Inh: 0%
CAMK1D
  %Inh: 11%
CAMK1G
  %Inh: 5%
CAMK1
  %Inh: 22%
CAMK2A
  %Inh: 9%
CAMK2B
  %Inh: 0%
